# Six1-Eya2 inh: inhibitors of human Six1/Eya2 interaction. AID 651725. hit rate 0.56% among 360,000. activity change, % (concentration not given with the values). Q15475+O00167. AlphaScreen GST-Six1/His-Eya2 binding, biochemical; active compounds read low; in the data active = activity change below about -65%; inconclusive = mostly about -30% to -63%
# Target sequence (O00167 whole entry, looked up): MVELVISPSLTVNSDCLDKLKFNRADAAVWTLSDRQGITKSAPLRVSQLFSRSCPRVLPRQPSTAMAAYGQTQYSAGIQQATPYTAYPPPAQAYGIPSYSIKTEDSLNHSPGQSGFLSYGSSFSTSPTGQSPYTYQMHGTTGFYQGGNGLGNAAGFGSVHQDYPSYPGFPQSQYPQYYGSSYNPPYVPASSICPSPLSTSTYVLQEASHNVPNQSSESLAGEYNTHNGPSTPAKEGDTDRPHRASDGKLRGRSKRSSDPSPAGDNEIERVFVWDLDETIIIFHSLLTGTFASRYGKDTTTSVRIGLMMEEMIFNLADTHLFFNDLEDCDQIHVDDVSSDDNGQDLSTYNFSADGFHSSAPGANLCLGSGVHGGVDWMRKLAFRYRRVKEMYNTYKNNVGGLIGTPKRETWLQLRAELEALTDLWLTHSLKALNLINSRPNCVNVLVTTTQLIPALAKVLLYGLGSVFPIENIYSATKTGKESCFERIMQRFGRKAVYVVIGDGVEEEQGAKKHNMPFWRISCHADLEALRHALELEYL
# Target sequence (Q15475 whole entry, looked up): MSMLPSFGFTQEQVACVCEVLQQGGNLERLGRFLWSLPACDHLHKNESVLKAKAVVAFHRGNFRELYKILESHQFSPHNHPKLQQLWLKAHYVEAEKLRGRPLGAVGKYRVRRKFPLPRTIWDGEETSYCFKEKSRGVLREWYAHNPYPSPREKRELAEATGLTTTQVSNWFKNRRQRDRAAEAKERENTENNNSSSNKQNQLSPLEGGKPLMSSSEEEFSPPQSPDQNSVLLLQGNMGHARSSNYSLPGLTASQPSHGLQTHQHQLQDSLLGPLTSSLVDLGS
#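 Compounds are tested against tagged Six1 and Eya2 proteins bridged by glutathione donor and nickel acceptor beads; after a one-hour incubation at 37 °C without light, AlphaScreen emission is recorded.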
# Gal4-VP16 FLuc: inhibits Gal4-VP16 luciferase reporter, ROR gamma counter-screen. Drosophila S2 Gal4-VP16 UAS-luciferase, luminescence, 20 h. Potency, µM (highest dose often 53.6 µM), actives largely listed as inhibitors. hit rate 3.5% among 310,000. AID 2546;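 note: Gal4-VP16 expression switched on by copper sulfate through the metallothionein promoter; nearly all actives have a fitted effect of over 50% in size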
# RORgamma inh: ROR gamma (mouse) transcription inhibition | Drosophila S2 Gal4-RORgamma UAS-luciferase reporter, 20 h | P51450 | hit rate 5.4% among 310,000 | Potency, µM (highest dose often 53.6 µM), most hits filed as inhibitors; note: nearly all actives have a fitted effect of over 60% in size
#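 Drosophila S2 cells stably expressing Gal4-DBD/mouse RORγ fusion under metallothionein promoter plus UAS-luciferase; compound 1 h, then 700 uM CuSO4 induction for 20 h at ambient temperature; inhibition read as reduced luminescence.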
# CtBP-E1A inh: CtBP/E1A binding inhibition; hit rate 0.49% among 340,000; activity change, % (concentration not given with the values); AID 651724; AlphaScreen GST-E1A/His-CtBP binding, 1536-well; active compounds read low; in the data active = activity change below about -65%; inconclusive = mostly about -30% to -63%
#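 AlphaScreen with 125 nM GST-E1A and 125 nM His-CtBP (5X stocks) in Tris pH 8.0, 300 mM NaCl, BSA, Tween 20, TCEP. Compounds preincubated 2 h at 37 deg C, then glutathione donor/nickel acceptor beads added for 1 h at 37 deg C in dark.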
# p53 reactivator: re-activators of mutant p53 | AID 504706 | hit rate 0.063% among 320,000 | H1299 p53-A138V BP100-luciferase reporter, luminescence, 24 h | Potency, µM (titrated, usually from 92.2 µM), hits mostly activators; note: nearly all actives have a fitted effect of over 45% in size
#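 H1299 (p53-null), stable ts p53-A138V + BP100-Luc; 1000 cells/well, Opti-MEM/10% FBS; cpd 4 pt, 1:5; 24 h, 37 deg C, 5% CO2; detection reagent 10 min RT; luminescence.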
# A number is an active result; – = inactive; ? = inconclusive; · = no result shown; [ ] = dose if it differs, or a comment. Shown are actives, neighbours in structure and some others; about 5.4% of the full set was active somewhere. Unless noted, calls come from the whole dose curve; as a rule, active = well fitted curve in the direction sought with a large enough effect; inconclusive = small, poorly fitted or top-dose-only effect, or another doubt; inactive = no such curve, though single readings can be large; an effect the other way counts as inactive or inconclusive.
SMILES,Six1-Eya2 inh,Gal4-VP16 FLuc,RORgamma inh,CtBP-E1A inh,p53 reactivator
COc1ccc2nc(NC(=O)CN(c3ccc(C)cc3)S(=O)(=O)c3c(C)nn(C)c3C)sc2c1,–,18µM,–,–,–
O=C(/C=C/c1ccc(Cl)cc1)NC(=S)Nc1ccc(CN2CCOCC2)cc1,–,6.31µM,3.98µM,–,–
Cc1c(Cl)cccc1NC(=S)NCC(C)C,–,?,6.31µM,–,–
COc1cccc(OC)c1C(=O)Nc1cccc2c1CCCC2,–,–,–,–,–
CCCCn1cnc2c(oc3nc4c(cc32)CCCC4)c1=O,–,?,10µM,·,–
O=C(/C=C/c1ccccc1)Nc1cc(NC(=O)/C=C/c2ccccc2)cc(C(=O)O)c1,–,–,–,?,·
O=C(CCCn1c(=S)[nH]c2cc3c(cc2c1=O)OCO3)N1CCN(c2ncccn2)CC1,–,–,16µM,–,–
CCCCCCCCCCCCCCCC(=O)OCC(NC(=O)C(Cl)Cl)C(O)c1ccc([N+](=O)[O-])cc1 (configuration not stated),·,–,–,·,·
CCOC(=O)[C@]12CCC=C1N(Cc1ccco1)C(=O)[C@H](CC(=O)N1CCCCC1)C2,–,·,·,–,·
CCOc1ccc2nc(NC(=O)C(NS(=O)(=O)c3cccc4nsnc34)C(C)C)sc2c1 (configuration not stated),–,?,16µM,–,–
CC1CCCCN1S(=O)(=O)c1ccc(C(=O)Nc2nnc(-c3ccccn3)o2)cc1 (configuration not stated),–,5µM,2µM,–,–
COc1ccc(S(=O)(=O)Nc2cccc3c2O[C@H](CN(C)C(=O)Nc2ccc(C(F)(F)F)cc2)[C@@H](C)CN([C@H](C)CO)C3=O)cc1,–,·,·,–,–
COC(=O)CCC(=O)Nc1ccc(Br)cc1,–,–,–,–,–
CCNC(=S)N1CCC(Cc2ccccc2)CC1,–,–,–,–,–
COc1ccc(Cc2nnc(SCC(=O)c3ccc(OC)cc3)o2)cc1,–,–,–,–,–
Cc1cc(C(=O)NCCC2=CCCCC2)c(C)o1,–,?,10µM,–,?
O=C(N/N=C\c1ccccc1O)c1ccccc1O,·,35.5µM,1µM,·,·
CSc1ncc(Cl)c(C(=O)Nc2cccc3ccccc23)n1,–,–,–,–,–
O=C(N/N=C/c1ccccc1Cl)c1ccncc1,–,–,–,·,–
Cc1cccc(NC(=S)NNC(=O)COc2ccc(Cl)cc2Cl)c1,–,2.8µM,4.5µM,–,·
NC(=O)Cc1nc(-c2ccc(F)cc2)cs1,–,–,–,·,–
Cc1ccc(O)c(N=CC2=C(O)c3ccccc3C2=O)c1,?,7.1µM,4µM,?,?
Cc1onc(-c2ccccc2)c1C(=O)NNC(=S)NC(=O)c1ccc(Cl)cc1Cl,–,11µM,4.5µM,–,–
CCC(=O)NC(/C=C/c1ccccc1)c1cc([N+](=O)[O-])c2cccnc2c1O (configuration not stated),·,2µM,2.2µM,·,–
CCc1ccccc1NC(=O)NC1CCCCCCC1,–,–,–,–,–
SMILES,Six1-Eya2 inh,Gal4-VP16 FLuc,RORgamma inh,CtBP-E1A inh,p53 reactivator
CC(/C=C/c1ccccc1)=N\Nc1nc(C)cc(C)n1,–,5µM,0.45µM,–,?
CCCn1c(=N)n(CC(=O)C(C)(C)C)c2ccccc21,–,–,?,–,–
CC1CC=C(c2ccccc2)C(=S)N1 (configuration not stated),–,3.2µM,1µM,–,–
CCOC(=O)c1ccccc1NC(=O)CSc1nc2[nH]ncc2c(=O)[nH]1,–,·,·,–,–
CNC(=S)N/N=C/c1ccco1,–,5.62µM,2.51µM,–,–
CC(C)(C)n1ncc2c(=O)n(CC(=O)c3ccccc3)cnc21,–,?,?,–,?
Oc1ccc(-c2n[nH]c(=S)n2Cc2ccccc2)cc1,–,·,–[0.365 µM],–,–
CCc1nc2ccc(C(=O)Nc3cc(-c4ccccc4)ccc3OC)cn2c1N(CCN(C)C)CC1CC1,–,·,·,–,·
S=C(NCc1ccco1)N/N=C/c1ccccc1Cl,–,?,11µM,–,–
Oc1ccccc1/C=N/Nc1nccnc1Cl,-92,?,13µM,-94,?
COc1cccc(/C=N/NC(=O)c2ccncc2)c1OC(=O)c1ccc(Br)cc1,?,11.2µM,5.01µM,-81.3,–
O=C1C2C3C=CC(C4CC34)C2C(=O)N1/N=C/c1ccc([N+](=O)[O-])o1 (configuration not stated),–,10µM,12.6µM,–,?
Nc1ccccc1N=Cc1ccc(-c2cccc(Cl)c2)o1,–,13µM,?,–,–
COc1ccc(CC2=CC(=O)c3ccccc3C2=O)cc1,–,10µM,7.08µM,·,–
O=C(NNC(=O)c1ccccc1O)c1ccc(Br)cc1,–,20µM,11.2µM,–,–
CCCc1nc2ccccc2n1C(=S)SC,–,?,11.2µM,–,–
CCn1c(CN2CCN(c3ccc(Cl)cc3)CC2)nc2ccccc21,–,8.9µM,10µM,–,–
COc1cc([N+](=O)[O-])cc(/C=N/NC(=O)C(C)Nc2ccccc2C)c1O (configuration not stated),?,0.501µM,0.316µM,-73.2,–
CCn1c(SCC(=O)N/N=C/C=C/c2ccco2)nc2ccccc21,–,16µM,?,–,–
O=C(Nc1nc2n(n1)C(c1ccc(F)cc1)CC(c1ccccc1)N2)c1ccco1 (configuration not stated),–,7.08µM,3.16µM,–,–
CCC1CSC(Nc2ccc(C(=O)/C=C/c3cccc(C)c3)cc2)=N1 (configuration not stated),–,?,–[10 µM],–,?
O=C(Nc1ccccn1)c1ccc2ccccc2n1,–,?,10µM,–,45µM
Cc1ccc(-c2c(C(=O)NNC(=S)NCC3CCCO3)csc2C)cc1 (configuration not stated),–,–,?,–,–
CC1CN(C(=S)NC(=O)c2ccc(Cl)cc2)CC(C)O1 (configuration not stated),–,0.79µM,1.6µM,–,–
CSc1nnc(C)c(/C=C/Nc2ccc(F)cc2)n1,?,–,–,?,–
O=C(NC(=S)NC1C2CC3CC(C2)CC1C3)c1ccccc1 (configuration not stated),–,1.78µM,1.58µM,–,–
COCCNC(=S)N/N=C(\C)c1ccccc1O,-68.8,0.447µM,0.199µM,?,?
NC(CCc1ccccc1)c1csc(Nc2ccc(C(F)(F)F)cn2)n1 (configuration not stated),–,·,·,–,·
COc1cc(C(=O)Oc2c(OC)cc(C(=S)N3CCOCC3)cc2OC)cc(OC)c1OC,–,–,–,–,–
Cc1cc(/C=N/NC(=O)Cn2c3ccccc3c(=O)c3ccccc32)c(C)n1-c1ccc(Cl)cc1,–,–,–,–,–

# Screens as filed in PubChem BioAssay.
